Experimental data: PubChem BioAssay AID652039 (The Scripps Research Institute Molecular Screening Center, 2013)
About 3,300 (0.89%) of roughly 370,000 compounds were called active.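 How the source made its calls: active means activation above the mean of all tested compounds plus 3 SD, computed per campaign excluding outliers beyond control limits (cut at about 13% in these data); inactive means the rest.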 This excerpt belongs to a sample that is enriched for actives.

What follows are compounds tested against Kallikrein-7 (Homo sapiens) (UniProt P49862) (assay: proKLK7 zymogen activators, primary screen, biochemical, fluorescence intensity (AID 652039)). Conditions: purified proKLK7, EDANS-DABCYL substrate fluorescence; at 7 µM; hits give high values; 100% is mature enzyme control, 0% vehicle.
Kallikrein-7 (Homo sapiens), sequence (P49862 whole entry, looked up): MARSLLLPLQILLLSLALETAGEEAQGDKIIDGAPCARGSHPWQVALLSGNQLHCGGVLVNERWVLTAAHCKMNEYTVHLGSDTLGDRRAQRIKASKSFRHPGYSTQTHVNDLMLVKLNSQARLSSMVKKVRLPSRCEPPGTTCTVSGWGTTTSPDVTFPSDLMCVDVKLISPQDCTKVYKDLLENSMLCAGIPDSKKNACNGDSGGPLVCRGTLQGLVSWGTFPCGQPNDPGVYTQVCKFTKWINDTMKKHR
With O=C(NC1CCCCN(Cc2cccc(C(F)(F)F)c2)C1=O)c1ccccc1I (centres undefined) the activation was 0.36% (inactive).
For Cc1cccc(C)c1NC(=O)C(c1cccc(F)c1)N1CCN(C)CC1 (centres undefined), the activation was -0.04% (inactive).
CC(=O)OCCN1CCCC12CCC(c1ccccc1)CC2 (centres undefined) was tested, and the activation was -0.5% (inactive).
For CC(=O)C1(C(=O)Nc2nccs2)CC(c2ccccc2C(F)(F)F)=NO1 (centres undefined), the activation was 1.07% (inactive).
With CN1c2ccccc2-c2nc3ccccc3n2C1c1ccco1 (centres undefined) the activation was 35.6% (active).
With CC1CCN(c2ccc(C(=O)O)cc2NS(=O)(=O)c2ccc(Br)s2)CC1 the activation was 0.65% (inactive).
For C=CCOC/C=C/C#CCN(CC=C)Cc1ccc(OC)cc1OC, the activation was 0.82% (inactive).
In the case of Cc1ccc(C)c(NC(=O)CCS(=O)(=O)c2ccccc2)c1, the activation is reported as -0.69% (inactive).
With CN(C(=O)c1ccccn1)c1nnc(-c2ccccn2)s1 the activation was 26.2% (active).
For CCOC(=O)CSc1nc2c(c(=O)n(Cc3ccccc3Cl)c(=O)n2C)n1C, the activation was -0.44% (inactive).
For O=C(CSc1nnc(-c2cccc(Cl)c2)n1Cc1ccco1)Nc1ccc(OCc2ccccc2)cc1, the activation was 0.41% (inactive).
For Cc1ccc(-n2nc(-c3ccco3)cc2C(=O)NCc2cccnc2)cc1, the activation was 0.09% (inactive).
In the case of COc1ccc(C(=O)CSc2nnc(-c3cnccn3)n2-c2ccc(C)cc2)cc1, the activation is reported as 0.34% (inactive).
With Cc1nn(-c2ccccc2)c(C)c1NC(=O)COC(=O)c1cc(Cl)ccc1O the activation was 24.7% (active).
COc1cc(C(=O)N2CCN(C)CC2)cc(OC)c1OC was tested, and the activation was -0.27% (inactive).
For O=C(CSc1nnc(COc2ccccc2)n1Cc1ccco1)c1ccc2ccccc2c1, the activation was 0.09% (inactive).
COc1ccc(CSc2nnc(-c3cccc(C)c3)n2C)cc1 was tested, and the activation was -0.66% (inactive).
With Cc1ccc(-n2c(=O)c(C#N)cc3c(=O)n4ccccc4nc32)cc1C the activation was 2.54% (inactive).
With CCNC(=S)Nc1ccc2c(c1)c(=O)n(C)n2Cc1ccc(Cl)cc1 the activation was 21.2% (active).
With CCN1CCN(C(=O)CN(C)S(=O)(=O)c2ccc(OC)cc2)CC1 the activation was -0.44% (inactive).
For CC(=O)Nc1cncc(-c2ccccc2CO)n1, the activation was -0.16% (inactive).
COc1ccc(S[C@]2(C(=O)N(C)C)CC(=O)N(c3ccc(OC)cc3)[C@@H]2c2ccc(OC)cc2)cc1 was tested, and the activation was 0.22% (inactive).
COC(=O)[C@]12C[C@H](CC(=O)NCc3cccs3)C(=O)N(CCc3ccc(OC)c(OC)c3)C1=C[C@H](C(C)C)O[C@@H]2C1CC1 was tested, and the activation was 0.65% (inactive).
For COC(=O)Cc1nc2c(N)nc(N)nc2[nH]c1=O, the activation was 29.9% (active).
With COc1cccc(-c2nnc(N(C)C(=O)c3ccno3)s2)c1 the activation was 0.14% (inactive).
In the case of O=C(c1cccc(C(F)(F)F)c1)N1CC[C@H]2[C@H](CCCN2Cc2cc(F)cc(F)c2)C1, the activation is reported as 0.19% (inactive).
In the case of COC(=O)[C@]12C[C@H](CC(=O)NCc3ccccc3)C(=O)N(Cc3ccccc3)C1=C[C@H](COCc1ccccc1)O[C@@H]2C, the activation is reported as -0.24% (inactive).
In the case of O=C(CCS(=O)(=O)c1ccccc1)Nc1ccc(Cl)c(Cl)c1, the activation is reported as 0.23% (inactive).
For C[C@@H](NC(=O)c1ccccc1OCC(=O)Nc1ccc(I)cc1)C(=O)N(C)Cc1ccccc1, the activation was -0.35% (inactive).
For COC(=O)C[C@@H]1CC[C@@H]2[C@H](COc3ccc(NC(=O)c4cccc(F)c4)cc3C(=O)N2C)O1, the activation was -0.18% (inactive).
Cc1ccc(NC(=S)NNC(=O)CSc2nnc(SCc3ccccc3Cl)s2)cc1 was tested, and the activation was 0.76% (inactive).
In the case of CN(C)CCCn1c(N)c(C#N)c2nc(C#N)c(C#N)nc21, the activation is reported as 78.7% (active).
In the case of Cc1cccc(NC(=O)C[C@H]2CC[C@H]3[C@@H](COc4ccc(NC(=O)Nc5ccccc5)cc4C(=O)N3C)O2)c1, the activation is reported as 0.42% (inactive).
O=C(COc1ccc2c3c(c(=O)oc2c1)CCCC3)NCC(O)c1ccccc1 (centres undefined) was tested, and the activation was -0.24% (inactive).
In the case of O=C(CSc1nc2ccccc2s1)NN=Cc1ccc(O)cc1O, the activation is reported as -0.66% (inactive).
With COC1=C[C@H](C(=O)NCCNC(C)=O)[C@H](C)[C@@H](c2ccccc2)CC1=O the activation was 0.74% (inactive).
For Cc1cc(NS(=O)(=O)c2ccc(NC(=O)CSc3nnc(SCc4ccc(F)cc4)s3)cc2)nc(C)n1, the activation was -0.24% (inactive).
CCc1nc(Nc2ccc(NC(C)=O)cc2)c2oc3ccccc3c2n1 was tested, and the activation was 172% (active).
In the case of COc1ccc(CCNC(=O)Nc2ccc3c(c2)c(=O)n(C)n3C)cc1OC, the activation is reported as 33.7% (active).
For COc1ccc(C(=O)NCC2CCCN2S(=O)(=O)c2cccs2)cc1OC (centres undefined), the activation was 0.25% (inactive).
In the case of CN(C(N)=NC(=O)/C=C/c1ccccc1)C(C#Cc1ccccc1)Cc1ccccc1 (centres undefined), the activation is reported as -0.15% (inactive).
For O=c1c(-c2ccccc2)coc2c(CN3CCOCC3)c(O)ccc12, the activation was 45.3% (active).
With O=S1(=O)c2c(cccc2N2CCSCC2)Oc2ccccc2CN1Cc1cn(Cc2ccc(F)cc2)nn1 the activation was -2.26% (inactive).
For Cc1cccc(OCCNC(=O)CSc2ccc(C(F)(F)F)cc2[N+](=O)[O-])c1, the activation was 0.55% (inactive).
CCCc1cc(=O)oc2c(C)c(OC(C)C(=O)NCC(O)c3ccccc3)ccc12 (centres undefined) was tested, and the activation was -0.01% (inactive).
In the case of O=C(NCCCN1CCCC1=O)c1ccc(S(=O)(=O)Nc2ccccc2)cc1, the activation is reported as -0.77% (inactive).
With CN(C(=O)COc1ccccc1)c1nnc(-c2ccncc2)s1 the activation was 15.3% (active).
For FC(F)(F)Oc1ccc(-c2cn3cccnc3n2)cc1, the activation was 34.6% (active).
With CCOC(=O)NN1C(=O)c2ccccc2NC1c1cccc(O)c1 (centres undefined) the activation was 26.7% (active).
With CCC(CO)Nc1cccc2c1S(=O)(=O)N(Cc1cn(Cc3ccccc3C(F)(F)F)nn1)Cc1ccccc1O2 (centres undefined) the activation was 0.4% (inactive).
For CCOC(=O)[C@]12CCCCC/C=C\1N(Cc1ccc(OC)cc1)C(=O)[C@H]2CC(=O)N1CCOCC1, the activation was 0.31% (inactive).
In the case of CC(C)[C@H](NC(=O)Nc1ccc(S(N)(=O)=O)cc1)C(=O)O, the activation is reported as -0.23% (inactive).
Cc1cccc(N(C)C(=O)c2cc3c(=O)[nH]c4ccc(C)cc4c3s2)c1 was tested, and the activation was -0.34% (inactive).
For O=C(O)c1cnn2c(C(F)(F)F)cc(-c3ccccc3)nc12, the activation was -0.59% (inactive).
COc1ccc2c(C(C)c3ccc(N)cc3)cn(C)c2c1 (centres undefined) was tested, and the activation was -0.2% (inactive).
In the case of COC(=O)C1=C(C)OC(N)=C(C#N)C1c1cc(OC)ccc1OC (centres undefined), the activation is reported as 30.7% (active).
For Cc1ccccc1SCC(=O)OCC(=O)N1CC(=O)Nc2ccccc21, the activation was 0.52% (inactive).
For Nc1ccc2nn(-c3ccc(Cl)cc3)nc2c1, the activation was 64.3% (active).
COc1cc(C(=O)OC2CCOC2=O)c([N+](=O)[O-])cc1OC (centres undefined) was tested, and the activation was -0.39% (inactive).
In the case of COc1ccc(C#CCNCc2ccc(OC)cc2OC)cc1, the activation is reported as 0.52% (inactive).
In the case of CCOc1cc(C2C(C(=O)OC)=CN(C3CCCC3)C=C2C(=O)OC)cc(Br)c1O, the activation is reported as -0.82% (inactive).
With COCCCn1c(C(=O)NC2CCCCC2)cc2c(=O)n3cccc(C)c3nc21 the activation was -0.55% (inactive).
For COC(=O)c1cc(S(=O)(=O)N2CCN(c3ccccc3C)CC2)cn1C, the activation was 0.47% (inactive).
With CC[C@@H](CCC(=O)N(c1ccccc1)c1ccccc1)C1CC1 the activation was 0.23% (inactive).
With Cc1ccc(S(=O)(=O)N2CCN(C(=O)c3ccccc3-c3nc4ccccc4s3)CC2)c(C)c1 the activation was -0.15% (inactive).
In the case of COC(=O)Cc1cc(=O)oc2c(C)c(O)ccc12, the activation is reported as 66% (active).
With CCOC(=O)NN1C(=O)c2ccccc2NC1c1ccccc1O (centres undefined) the activation was 8.02% (inactive).
For C[C@@H]1COc2cccc(N3CCCC3)c2S(=O)(=O)N1C, the activation was 0.38% (inactive).
Cc1cc(=O)oc2c(C)c(OCC(=O)NCCN3CCOCC3)ccc12 was tested, and the activation was -0.44% (inactive).
In the case of CC(OC(=O)c1ccccc1NCCO)C(=O)Nc1ccnn1C(C)C (centres undefined), the activation is reported as 32.9% (active).
C=C(C)C#CC(Cc1ccccc1)N(CC1CC1)/C(N)=N/C(=O)OCc1ccccc1 (centres undefined) was tested, and the activation was -0.43% (inactive).
In the case of COCCN(CCOC)c1nc(N)c2c(N)nc3c(c2c1C#N)CC(=O)N3Cc1ccc(Cl)cc1, the activation is reported as 50.3% (active).
With CC(C)Oc1ccc(CCc2nnc(SCC(=O)O)n2-c2ccccc2)cc1 the activation was 0.35% (inactive).
In the case of COC(=O)C1CN(CC(C)C)CCS(=O)(=O)N1Cc1ccc(C)cc1 (centres undefined), the activation is reported as -0.1% (inactive).
O=C1NC(c2ccccc2)Oc2ccccc21 (centres undefined) was tested, and the activation was -2.02% (inactive).
CC(=O)Nc1ccc(OC[C@@H](O)CN2CCC(C(O)(c3ccccc3)c3ccccc3)CC2)cc1 was tested, and the activation was 0.22% (inactive).
For O=C1Nc2ccccc2OC1CC(=O)N1CCCCCCC1 (centres undefined), the activation was 0.05% (inactive).
CN(C)CC(=O)N[C@@H]1C[C@@H]2O[C@H](CO)CC[C@@H]2O[C@@H]1CCc1ccc(C#Cc2ccccc2)cc1 was tested, and the activation was 0.21% (inactive).
In the case of CC(c1ccc(N)cc1)c1cn(C)c2ccccc12 (centres undefined), the activation is reported as 0.46% (inactive).
With NC(N)=Nc1nc2ccc(Br)cc2c(=O)[nH]1 the activation was -0.15% (inactive).
COc1ccc(-n2c(COc3ccc(C)cc3)nnc2SCC(=O)Nc2ccc(Oc3ccccc3)cc2)cc1 was tested, and the activation was -0.88% (inactive).
In the case of CC1(C)Oc2ccc3ccc(=O)oc3c2/C(=C/NCCO)C1=O, the activation is reported as 0.36% (inactive).
For N#Cc1nc(Cc2cccc3ccccc23)oc1NCc1ccc2c(c1)OCO2, the activation was 0.74% (inactive).
COc1cccc(N2CCN(CC(=O)N(C)Cc3ccc(F)cc3)CC2)c1 was tested, and the activation was 0.13% (inactive).
For CC1C/C(=N/NC(=O)c2cccs2)CC(C)(C)C1 (centres undefined), the activation was 0.16% (inactive).
COc1cc(/C=C/C(=O)Nc2ccc(OC)c(S(=O)(=O)N3CCOCC3)c2)ccc1OCC#N was tested, and the activation was 40.2% (active).
COc1cccc2sc3cc(NCC[C@@H]4CCCN4C)ccc3c(=O)c12 was tested, and the activation was 41.5% (active).
For CCc1ccccc1NC(=O)CSc1nnc(-c2cccs2)o1, the activation was 0.68% (inactive).
In the case of COc1ccc(-n2c(SCC(=O)Nc3ccc4cn[nH]c4c3)nnc2-c2cccnc2)cc1, the activation is reported as -0.83% (inactive).
